Assay results from the supplement of paper PMC12632987.
Over roughly 1,800 sequences, “median log2 fold change of GCK-ALFA target abundance (FLAG IP / Myc IP barcode read proportion)” has its median near 0.14; the lowest 2% begin near -0.84. The entries come from a sample that favours the lowest values as a whole.

T1: TRAF2, Q12933
T1 chain: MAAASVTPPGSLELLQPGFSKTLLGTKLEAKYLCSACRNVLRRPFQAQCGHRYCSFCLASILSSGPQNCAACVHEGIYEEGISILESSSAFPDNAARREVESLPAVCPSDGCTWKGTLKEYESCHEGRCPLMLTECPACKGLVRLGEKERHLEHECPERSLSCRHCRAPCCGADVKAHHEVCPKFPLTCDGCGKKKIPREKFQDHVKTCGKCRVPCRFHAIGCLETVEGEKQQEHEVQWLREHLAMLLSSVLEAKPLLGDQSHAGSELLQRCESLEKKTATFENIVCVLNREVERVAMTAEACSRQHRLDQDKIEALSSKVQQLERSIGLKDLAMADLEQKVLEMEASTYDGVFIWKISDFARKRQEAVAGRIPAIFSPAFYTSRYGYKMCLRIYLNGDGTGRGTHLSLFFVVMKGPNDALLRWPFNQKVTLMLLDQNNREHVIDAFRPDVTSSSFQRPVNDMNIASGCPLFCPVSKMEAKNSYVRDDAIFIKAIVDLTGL

B1: traf2_out_14_149_1260 (protein)
chain: SATEERRRALREALELFERAAELLAAAIAAGSNDLDVEELRRLLEEAREILSKQGFVLGSLLAIEELLEEAEELTEEDLRRLLELAERAAESLEVLAEML
B2: traf2_out_17_178_1741 (protein)
chain: SKEEILKEISKLADEMIDVSREAAEKLTELAEKEGILTPELRERLDLVARTSNLYAFEEVANELIELSKNKEEIQKLLDETTKKLRELRKKIQEAVEKLK
B3: traf2_out_13_95_1214 (protein)
chain: SAEANAELREVAREYTDRAEAVIDALAAALAPDPEVQPDMDAIRAAFRRNGVRQAIALIRAAAARHPEHKADFDAAAAELEAIRREAGRRFAEILKRDEE
B4: traf2_out_9_108_2593 (protein)
chain: MTKEEILEEKFKKVEELVKEFIEEVDLTEEQKEELEEAIKNAKELYEKGLKETAIILLAIDLARVASKVGEEAVKELLEKLKKIDERAYSAAERMVKLLK
B5: traf2_out_17_162_1623 (protein)
chain: SPEEEELKRYEEELKELEKEKKELEKKAEKIDELSKEELTDLLVEASEARRRARELAERIERKREELNDPRLEELLKRAEEIAEEFQRIANKFYKKLEEK
B6: traf2_out_1_33_1031 (protein)
chain: SAEIERKSMALLRRTTGEMYRLLRETEEKMEKLLEEGKPAEEIEKLAEETRKKIKEIADKAIAELKALGDDLTADILESEKTDILKRLDEIKKEILAKLK
B7: traf2_out_20_38_2038 (protein)
chain: SEEEEEEERLERLVEVANAALDRYEARIAALQAEGKSVAEIAEWAKEEIRRILGEAGLEEEAEELIAQVRTVENRPDALRLIARILARAEALAYQKELQK
B8: traf2_out_11_131_661 (protein)
chain: MDAVAMAKSVAARVDERLALAKTLSPEERTRLARQALDSIEALAEYLTSHVSEMSKEDVEEAVKILRASAKKVLAADPSVAEDVKEVEKALKKLLEAAKA
B9: traf2_out_20_38_2029 (protein)
chain: SEEEEEERRLEELIKVANDSYDKYTKKFEKLVAEGKTVEEIAELAKKEVKEKLTAAGLEEEAKELIEDIDRALSSPNALRLIVRILARADALVHQKKINE
B10: traf2_out_3_89_2291 (protein)
chain: SMEKEKKIKEAKERAERYVKGFEKNARRVAKEMLEEGHSLETLRGVLEAARTAIVETFGETLKEEGIDKETRDKILEELKKKLDEIVEEVVEEAKKRREE
B11: traf2_out_11_169_862 (protein)
chain: KEEEFNRKLIDFALEVEDEAKKKLKEFALKLAKEAGLDVAEVEAIFEKHKNSSLSAIASALIEYFRSKGKEEEAEKILKKHDELKEEINKKVSEKIKELK
B12: traf2_out_16_177_1458 (protein)
chain: ELDRVMDRLVILSLIRRAALEIVRSNSPEAERYLAEARAEAEAAGDEEGLARIARIEELAAQNTPEARAELRALAAEAQREAQRLANEAERLIRERAAAE
B13: traf2_out_20_38_2034 (protein)
chain: SMEEEEEEKLEEIIEVANEALDKYEAEIAKWKAEGKTVEEIAEEAKKKVKELLSKVGLEEEAKILIEEIDLALSSPDAERLIARTLARAEALVKQKELNE
B14: traf2_out_20_38_2035 (protein)
chain: SEEEEEEEKLEEIIEVANEAYDEYMAWIAERKAAGKTVEEIAEEAKEEVKELLSKVGLEEEAEILIEDIDRALSSPDAERLIARTLARAVALVKQKELNK
B15: traf2_out_1_71_1752 (protein)
chain: SPEAEKAEKALEDMAKSIAEGMKTEEALERYLEAFRNHIKRVKALAKANKDDEAVKAGSIADLNLEAELLEKIAKYVDEESKKKLEELAKEAKKAAEEIK
B16: traf2_out_13_95_1034 (protein)
chain: SRELAEKIMEIADEAEEKILKLLEEKSKELADDPEMVKVLEEARRLALTRGVNEAIHLLREASERFPEYKEELDKLIEEIEKIREEAGKKVAELIKEEEE
B17: traf2_out_20_38_2036 (protein)
chain: SMEEEEEEKLEEIIRVANEAYDAYEAEIAALKAAGKTVEEIAAIAKERVRELLSKVGLEEEAEILVEDIDLALSSPEAERLIARILARAEAKVKQKELNE
B18: traf2_out_20_38_2022 (protein)
chain: SEEEEEKKKLEELVKVANEAYDEYTARFAEWKAAGKTVEEIAEEVKERIRELLTAAGLEEEAEILIEEVDLALKSPEAERLLVRTLARAVALVHQKELQK
B19: traf2_out_13_95_1078 (protein)
chain: SAEANKKIMEIADEMLEKSLKILKELSKKVADNPEMKAAVEEAIHLAETQGINAAIHLLEKLSEANPEYKELLDEAIKKLKEIKEEAGKKVAEILKEEKE
B20: traf2_out_11_155_677 (protein)
chain: EKKREINNALVDEMAAIDDATRAALDAIVDAAAAAHPEHAAALRAARDATRPYPGSSRGRALAALFRELGLEDYAAQVEALLAAAQKEKNAALKAHEAKL
B21: traf2_out_20_3_2096 (protein)
chain: EELKKELEKALEEAEKLIKEAIKLADEETAKKLKELLKKLKEAKELPLDDQLVELSEVRRELLELAEKAKKEGKEELAKILEEAADKINRAMNLAYKIIE
B22: traf2_out_17_178_1700 (protein)
chain: SKEEIRKKISELTDELIDHADRYGTALLARLRAEGVLSPEELAALDAALASGSNRTLLATAEELIPRSAASPETRALLAEWRAETREIAKKIAEAYEKYE
B23: traf2_out_18_167_1855 (protein)
chain: EEELKKKLEEATDELVKLSEVKRLARTALQLLETDPAAFPAAKAALIAALRAHGELAHLADRLEAAPPEEQPAVLEEIVEEAQRLANEKYKEIEELRKKL
B24: traf2_out_5_63_2338 (protein)
chain: SEREELTALAREADRAVRAILEALKAGKREEARKLVEEVAKDPELLRTAIGIARAELKYYSLQPEKKEEEKIAKELLKLLEEAAKRREEEERREREEALA
B25: traf2_out_17_178_1715 (protein)
chain: TKEAARAEISAATDEMIDLAEAAAARLLAIAEAEGSLSPEELAELRRARRLGSARTTRALMRRAIPRSPSAAEVQALLDDFEKRYAELSKKIAEALKKYE
B26: traf2_out_15_180_1332 (protein)
chain: MTEEELEKRIELVAEVADEADERVREELAAAGVTSPEHLALARSGVRAVITHVFAGWEEEAEEVEEIVAARLPEELRPLFRRLVEEARRRAEEALERLKK
B27: traf2_out_6_3_2529 (protein)
chain: SEEKLREDARTILENMGITTAEQLLRLVKAEVNAVKQLVSRPDVDRADLAGARSVLALTRAMVEVAAETLPSLTPEQAEEALALIDETEKLVEKREKELE
B28: traf2_out_6_3_2518 (protein)
chain: MEESIRRDAAKVLENMGITTAEQLLRLVKANVNAVKKLVSRKDVDRADLAGAESVLNLTRAMVEVAAETLPDLTEEQKAEMLALIEEARELVEKKRKELE
B29: traf2_out_6_3_2519 (protein)
chain: MEESLREDARTVLKNMGITTAEQLLRLVKAEVNAVKKLVSRKDVDRADLAGAESVLALTRAMVEVAAEELPDLTEEQKAEMLELIEEAEKLVEEKRKELE

Target: T1, TRAF2, Q12933
Assay: median log2 fold change of GCK-ALFA target abundance (FLAG IP / Myc IP barcode read proportion) (log2 ratio); each designed protein is fused to an ALFA-tag nanobody in HEK293 cells to bring the named protein to FLAG-tagged glucokinase (GCK); Myc marks an untargeted standard; higher = target protein stabilised (more abundant)
Details: target protein: 3xFLAG-MCP-GCK-ALFA reporter; HEK293 landing pad (RPLP)
Procedure, shortened: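 An ALFA-nanobody-fused binder library was recombined into HEK293 landing-pad cells and induced with 2 μg mL^−1 doxycycline. Cells were transfected with a plasmid expressing a FLAG-tagged target and a Myc-tagged standard. After 48 h, lysates underwent anti-FLAG and anti-Myc immunoprecipitation, and circular RNA barcodes were reverse transcribed, amplified and sequenced. Target abundance is the per-binder median log2 ratio of FLAG to Myc barcode read proportions. Barcodes needed ≥10^−7 proportion in both replicates, binders ≥3 barcodes per replicate, and a 10^−6 pseudocount was added; the two replicates were pooled.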

Row | Binder | median log2 fold change
1 | B1 | 0.0539
2 | B2 | -0.0674
3 | B3 | -0.892
4 | B4 | -0.0117
5 | B5 | 0.4
6 | B6 | 0.233
7 | B7 | -1.39
8 | B8 | 0.0951
9 | B9 | -1.3
10 | B10 | -0.996
11 | B11 | 0.0801
12 | B12 | -0.327
13 | B13 | -0.126
14 | B14 | -1.16
15 | B15 | -0.948
16 | B16 | -0.375
17 | B17 | -1.27
18 | B18 | -0.885
19 | B19 | 0.00315
20 | B20 | -0.00384
21 | B21 | 0.177
22 | B22 | 0.0128
23 | B23 | 0.405
24 | B24 | 0.165
25 | B25 | -0.171
26 | B26 | -0.0893
27 | B27 | -0.16
28 | B28 | -0.905
29 | B29 | -0.45
